This passage reports Potency and outcome results from PubChem BioAssay (Tox21).

SMILES strings stand for the structures. Where “and” joins values, the source holds several entries; their conditions need not be identical. Identical values can stand only once. Records with an inconclusive call do not appear. Calls of active or inactive are those of the source. Unless noted, the call rests on the fitted dose curve; in most records, active means well fitted curve in the direction sought with a large enough effect in the repeat runs; inconclusive means weak or mixed curves; inactive means no such curve, though single readings can be large; an effect the other way counts as inactive or inconclusive. Residues, ends and D or L forms follow the SMILES beside them.

The nature of test [1]: qHTS assay to identify aromatase inhibitors - cell viability counter screen (AID 743084;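 further: cells stimulated with testosterone during compound exposure; nearly all actives have a fitted effect of over 55% in size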; further: potency means the concentration at half of the fitted maximal effect). (In general: Quantitative high-throughput screening tests each substance at several concentrations.)
The target of test [2] is Aryl hydrocarbon receptor (Homo sapiens) (UniProt P35869). In words: qHTS assay to identify small molecule that activate the aryl hydrocarbon receptor (AhR) signaling pathway (AID 743085). Further: nearly all actives have a fitted effect of over 15% in size. Further: potency means the concentration at half of the fitted maximal effect.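 On activation: HG2L7.5c1 human HepG2 liver cells with stably integrated DRE-driven firefly reporter; series mostly up to about 70 µM.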 A digest of the protocol:
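AhR agonist activity is inferred from enhanced light output of a DRE-controlled firefly luciferase reporter in HepG2 cells, measured with ONE-Glo following 24 h treatment at 37C.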

A short description of test [3]: qHTS assay to identify small molecule that activate the aryl hydrocarbon receptor (AhR) signaling pathway - cell viability counter screen (AID 743086). Further: nearly all actives have a fitted effect of over 45% in size. Further: potency means the concentration at half of the fitted maximal effect. A digest of the protocol: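 HepG2-AhR-luc (HG2L7.5c1) cells, 4000/well, were preincubated 5 h at 37C, exposed to compound in qHTS format for 24 hr at 37C, then given CellTiter-Fluor for 30 min; viability was read as fluorescence in the reporter wells.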

Test [4] deals with Peroxisome proliferator-activated receptor gamma (Homo sapiens) (UniProt P37231). The test can be described thus: qHTS assay to identify small molecule agonists of the peroxisome proliferator-activated receptor gamma (PPARg) signaling pathway (AID 743094; active means well fitted activation curve with a large enough effect in the signal ratio in the repeat runs, not every such curve was filed as active; the % refers to the signal ratio). The method, boiled down: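 Agonist activity was taken from a beta-lactamase reporter (FRET substrate, 1 h at room temperature) in HEK293H cells carrying a PPARg UAS-bla construct. Compounds in DMSO were incubated 17 h at 37C after a 5 h cell pre-incubation.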
Sequence of Peroxisome proliferator-activated receptor gamma (Homo sapiens) (P37231 whole entry, looked up): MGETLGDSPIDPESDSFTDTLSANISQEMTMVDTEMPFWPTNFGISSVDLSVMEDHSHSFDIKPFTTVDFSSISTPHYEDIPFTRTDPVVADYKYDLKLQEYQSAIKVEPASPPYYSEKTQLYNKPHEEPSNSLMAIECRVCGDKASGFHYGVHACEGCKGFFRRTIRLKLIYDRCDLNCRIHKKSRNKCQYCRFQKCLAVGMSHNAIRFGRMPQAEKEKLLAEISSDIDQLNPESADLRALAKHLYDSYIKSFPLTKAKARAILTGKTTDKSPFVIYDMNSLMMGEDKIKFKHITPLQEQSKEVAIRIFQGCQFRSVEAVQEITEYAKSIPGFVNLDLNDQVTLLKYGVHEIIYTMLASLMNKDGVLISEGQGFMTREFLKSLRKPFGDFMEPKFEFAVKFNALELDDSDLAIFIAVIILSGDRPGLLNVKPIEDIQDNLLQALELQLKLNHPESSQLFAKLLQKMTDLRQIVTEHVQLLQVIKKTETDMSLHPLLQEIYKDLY

The target is the same in test [5]. In words: qHTS assay to identify small molecule antagonists of the peroxisome proliferator-activated receptor gamma (PPARg) signaling pathway (AID 743191; calls by dose curve; further: series mostly up to about 63 µM; nearly all actives have a fitted effect of over 30% in size). A digest of the protocol: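 GeneBLAzer PPARg UAS-bla HEK293H cells carrying a UAS-driven beta-lactamase reporter were plated at 3000 cells/well, preincubated 5 h at 37C, then given compound for 17 h at 37C; LiveBLAzer B/G FRET substrate was read after 1 h at room temperature.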

The nature of test [6]: qHTS assay to identify small molecule antagonists of the peroxisome proliferator-activated receptor gamma (PPARg) signaling pathway - cell viability counter screen (AID 743194). Further: nearly all actives have a fitted effect of over 55% in size. The method, boiled down: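 PPARg-UAS-bla HEK293H cells were plated, rested 5 h at 37 C, then treated with compounds plus rosiglitazone (50 nM final) for 17 h at 37 C; viability was then read by CellTiter-Glo luminescence after 30 min at room temperature.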

Test [7] is described as follows: qHTS assay for small molecule agonists of the antioxidant response element (ARE) signaling pathway (AID 743202; active means well fitted activation curve with a large enough effect in the signal ratio in the repeat runs, not every such curve was filed as active; the % refers to the signal ratio). A digest of the protocol:
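Steps: seed ARE-bla HepG2 cells (2,000/well); incubate 5 h at 37 C; add compounds by pin tool; incubate 16 h at 37 C; add FRET substrate; read fluorescence after 2 h at RT.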

Test [8] is described as follows: qHTS assay for small molecule agonists of the antioxidant response element (ARE) signaling pathway - cell viability counter screen (AID 743203; calls by dose curve; further: nearly all actives have a fitted effect of over 55% in size). A digest of the protocol: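 Viability counter screen: CellTiter-Glo luminescence, read after 30 min at room temperature, in ARE-bla HepG2 wells. Compound exposure lasted 16 h at 37C/5% CO2, following a 5 h pre-incubation of the cells after plating.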

Test [9] can be described thus: qHTS assay for small molecule activators of the heat shock response signaling pathway - cell viability counter screen (AID 743209). Further: nearly all actives have a fitted effect of over 50% in size. The method, boiled down:
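Cytotoxicity counter screen run in the same wells as the heat-shock bla reporter assay: HeLa HSE-bla cells, 5 h compound exposure at 37 C, viability read by CellTiter-Glo luminescence.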

A short description of test [10]: qHTS assay for small molecule activators of the heat shock response signaling pathway (AID 743210; active means well fitted activation curve with a large enough effect in the signal ratio in the repeat runs, with a control signal flat, not every such curve was filed as active; the % refers to the signal ratio;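 further: HeLa cells with beta-lactamase reporter driven by heat shock elements; series mostly up to about 63 µM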). The method, boiled down: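 Activation of heat shock element-controlled beta-lactamase expression is measured in HeLa cells by LiveBLAzer FRET fluorescence, with compound exposure lasting 5 h at 37 C and substrate loading 2.5 h at room temperature.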

Sequence of Aryl hydrocarbon receptor (Homo sapiens) (P35869 whole entry, looked up): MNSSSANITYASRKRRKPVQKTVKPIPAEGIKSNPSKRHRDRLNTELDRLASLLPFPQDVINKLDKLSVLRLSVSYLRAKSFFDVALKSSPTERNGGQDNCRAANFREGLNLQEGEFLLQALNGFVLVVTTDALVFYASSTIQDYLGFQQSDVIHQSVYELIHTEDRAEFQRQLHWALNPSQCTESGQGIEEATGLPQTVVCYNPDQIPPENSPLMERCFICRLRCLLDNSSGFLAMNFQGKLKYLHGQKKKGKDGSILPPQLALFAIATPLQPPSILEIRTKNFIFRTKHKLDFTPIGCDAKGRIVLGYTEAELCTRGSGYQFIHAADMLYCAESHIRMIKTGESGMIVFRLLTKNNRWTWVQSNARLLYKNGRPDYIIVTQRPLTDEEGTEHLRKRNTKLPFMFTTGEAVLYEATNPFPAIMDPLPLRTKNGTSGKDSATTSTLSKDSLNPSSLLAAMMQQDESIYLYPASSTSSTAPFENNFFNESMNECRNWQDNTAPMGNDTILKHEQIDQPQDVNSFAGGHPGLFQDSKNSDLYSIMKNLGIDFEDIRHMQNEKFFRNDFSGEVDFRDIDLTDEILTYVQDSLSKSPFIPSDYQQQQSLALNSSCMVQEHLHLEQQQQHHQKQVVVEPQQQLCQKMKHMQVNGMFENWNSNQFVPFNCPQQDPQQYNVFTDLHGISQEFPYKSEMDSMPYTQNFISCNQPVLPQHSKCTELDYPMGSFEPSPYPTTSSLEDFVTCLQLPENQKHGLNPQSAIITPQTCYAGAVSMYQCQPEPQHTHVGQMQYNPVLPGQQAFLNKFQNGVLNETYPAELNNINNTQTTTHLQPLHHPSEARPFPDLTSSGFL

Turning to `COC(=O)[C@H](Cc1ccccc1)NC(=O)[C@@H](N)CC(=O)O` (H-Asp-Phe-OMe), the Potency result in test [1], in test [2], in test [3] and in test [7] was “inactive” each time. Besides, the call in test [4], in test [5], in test [6], in [8], in test [9] and in [10] was inactive.
Regarding `CCOc1ccc(NC(=O)CC(C)O)cc1` (centres undefined), the Potency entry in test [1], in [2], in test [3] and in [7] was “inactive” throughout. Moreover, the call in [4], in [5], in [6], in test [8], in test [9] and in [10] was inactive.
Take `Nc1ccc(S(=O)(=O)c2ccc(N)cc2)cc1`: the Potency result in test [1], in test [2], in test [3] and in [7] was “inactive” in each case. Also, the call in test [4], in [5], in [6], in test [8], in test [9] and in test [10] was inactive.
With `O=C(O)CCCCCCCC(=O)O`, the Potency result in [1], in test [2], in test [3] and in test [7] was “inactive” throughout. Further, the call in [4], in [5], in [6], in [8], in test [9] and in test [10] was inactive.
Consider `Cc1ccccc1C(OCCN(C)C)c1ccccc1` (centres undefined), for which the Potency result in test [1], in [2], in test [3] and in test [7] was “inactive” in each case. Further, the molecule was classed as inactive in [4], in test [5], in [6], in test [8], in [9] and in [10].
As to `O=C(O)CCC(=O)O`, the Potency result in test [1], in [2], in [3] and in test [7] was “inactive” each time. Moreover, the call in test [4], in [5], in test [6], in test [8], in test [9] and in [10] was inactive.
Regarding `O=C(O)C(=O)O`, the Potency entry in [1], in [2], in test [3] and in test [7] was “inactive” in each case. Moreover, the molecule was called inactive in test [4], in test [5], in [6], in test [8], in test [9] and in test [10].
As to `NC(=O)c1ccccc1O`, the Potency result in test [1], in [2], in test [3] and in test [7] was “inactive” each time. Further, the molecule was called inactive in test [4], in test [5], in test [6], in test [8], in [9] and in [10].
For the molecule `Cc1cc(=O)n(-c2ccccc2)n1C`, the Potency result in [1], in test [2], in test [3] and in test [7] was “inactive” each time. Further, the molecule was called inactive in [4], in test [5], in test [6], in test [8] and in test [9].
Take `NNC(=O)c1ccncc1`: the Potency entry in test [1], in [3] and in test [7] was “inactive” in each case. Besides, the Potency in [2] is 13.3 µM (active). Moreover, the call in test [4], in [5], in test [6], in test [8], in test [9] and in [10] was inactive.
Turning to `NC(=O)c1cnccn1`, the Potency result in test [1], in test [2], in test [3] and in [7] was “inactive” in each case. The call in [4], in [5], in [6], in test [8], in [9] and in test [10] was inactive.
`CCC1(c2ccccc2)C(=O)NCNC1=O`: the Potency result in test [1], in [2], in test [3] and in test [7] was “inactive” throughout. Besides, the result in test [4], in test [5], in test [6], in [8], in test [9] and in [10] was inactive.
As for `O=S(=O)(O)c1ccc2cc(O)ccc2c1`, the Potency result in [1], in test [2], in test [3] and in test [7] was “inactive” throughout. In addition, the molecule was classed as inactive in [4], in [5], in test [6], in test [8], in test [9] and in test [10].
Turning to `Cc1cc(=O)[nH]c(=S)[nH]1`, the Potency entry in test [1], in test [2], in test [3] and in [7] was “inactive” in each case. In addition, the molecule was classed as inactive in [4], in test [5], in test [6], in [8], in [9] and in test [10].
As for `Cc1noc(NS(=O)(=O)c2ccc(N)cc2)c1C`, the Potency entry in test [1], in test [2], in test [3] and in [7] was “inactive” in each case. The result in test [4], in test [5], in test [6], in test [8], in test [9] and in test [10] was inactive.
Regarding `CCCCCCCCCCCCCCCC(=O)O`, the Potency entry in test [1], in test [2], in test [3] and in test [7] was “inactive” each time. Also, the result in [4], in test [5], in [6], in test [8], in [9] and in test [10] was inactive.
Turning to `O=C(O)c1[nH]n(-c2ccc(S(=O)(=O)O)cc2)c(=O)c1N=Nc1ccc(S(=O)(=O)O)cc1`, the Potency in test [1] was 30.7 µM (active) and 57.1 µM (active); in test [3], 30.7 µM (active) and 22.7 µM (active). The Potency entry in test [2] and in [7] was “inactive” each time. For the same molecule, the molecule was classed as inactive in [4], in test [5], in test [6], in test [8], in test [9] and in [10].
For the molecule `CC(O)CO` (centres undefined), the Potency entry in test [1], in test [2], in test [3] and in [7] was “inactive” in each case. Further, the result in test [4], in [5], in test [6], in test [8], in test [9] and in test [10] was inactive.
